These results are taken from PMC7819943, “Rice protein-binding microarrays: a tool to detect cis-acting elements near promoter regions in rice”.

Whole data set: some 39,000 sequences, median “fluorescence intensity (a.u.)” near 4,300, cut for the highest 2% near 39,000. For the sample, the highest values were picked, then their nearest neighbours and some sequences at random.

The target in this assay is T1, OsSMF1 (Oryza sativa, UniProt Q6ZLB0 1-436).
T1 sequence: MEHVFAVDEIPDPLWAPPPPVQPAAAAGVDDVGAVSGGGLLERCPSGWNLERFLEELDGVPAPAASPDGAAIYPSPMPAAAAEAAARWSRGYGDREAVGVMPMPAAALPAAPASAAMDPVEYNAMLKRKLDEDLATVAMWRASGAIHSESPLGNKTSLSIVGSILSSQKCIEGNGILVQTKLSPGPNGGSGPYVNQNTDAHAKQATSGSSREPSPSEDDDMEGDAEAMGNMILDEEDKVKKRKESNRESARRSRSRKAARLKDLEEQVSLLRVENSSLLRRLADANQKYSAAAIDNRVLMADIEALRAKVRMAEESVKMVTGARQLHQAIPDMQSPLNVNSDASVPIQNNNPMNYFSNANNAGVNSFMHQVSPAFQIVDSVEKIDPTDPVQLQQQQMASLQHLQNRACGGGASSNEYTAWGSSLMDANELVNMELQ
Put plainly: protein-binding microarray (RPBM); PBS, 2% BSA, 51.3 ng/ul salmon testes DNA, 50 uM zinc acetate, 200 nM TF, 25 C, 1 h; high values mean tight binding. The conditions noted are these: protein: recombinant; tags: N-terminal polyhistidine and DsRed monomer fusion (pET32a); chain copies: 2; label: CyDye5-dUTP incorporated in the synthesized complementary strand; 3' TTTTT single-stranded linker to array surface; dsDNA, one strand shown. An outline of the steps: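 The binding signal is fluorescence intensity per array feature (arbitrary units). Readings came from an Axon 4000B scanner after a washed, 2% BSA-blocked, double-stranded custom Agilent array had been incubated for 1 h at 25 °C with 200 nM protein and 50 µM zinc acetate. The protein was a Ni–NTA-purified transcription factor fused N-terminally to polyhistidine and DsRed, expressed in E. coli BL21-CodonPlus.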
Take “GGCCGCGTGCGTGTGTCCAAACCTTCTCCACGCATTTCCTCGGAGTCACCTAGTGCAG”: the binding signal was 4220 fluorescence intensity (a.u.). Take “AGAGCGATCTGATCGACCGAGTTGTGTCATGCCGTACTACCGGAGTCACCTAGTGCAG”: the binding signal was 4330 fluorescence intensity (a.u.).

On to “AATGTTTGTAGCACGGGAGGCATACCACATACATACATTGCGGAGTCACCTAGTGCAG”, for which the binding signal was 3640 fluorescence intensity (a.u.). The figure for “GAATGAATTGAAACAGACAATGCACACGCTTAGTCCATGACGGAGTCACCTAGTGCAG” is 28800 fluorescence intensity (a.u.). In the case of “ACGGGCCGTGCTTGGGCCAGCGGCTCGGCACGTGGGCCGGCGGAGTCACCTAGTGCAG” it was 3480 fluorescence intensity (a.u.). Take “CCAATTCACTCCACCATACTGTTGGCACCTATGATAGAACCGGAGTCACCTAGTGCAG”: the binding signal is 3430 fluorescence intensity (a.u.).

“ATATTATATTAAATTTGTAGTTTTACGATAATATGGTAAACGGAGTCACCTAGTGCAG”: the binding signal is 25400 fluorescence intensity (a.u.).

For “GACCCAAATGTCATAGAGACACGACGGTTCACATGTCATACGGAGTCACCTAGTGCAG”, the binding signal was 3900 fluorescence intensity (a.u.). In the case of “AATAATGGGCTGAAAATATGTGACGCGAGGCGAGGGTCCCCGGAGTCACCTAGTGCAG” it was 3260 fluorescence intensity (a.u.). The figure for “AGATTTGTGCTCTGACCCACTTCACTCACTTAGTCTCTAGCGGAGTCACCTAGTGCAG” is 3630 fluorescence intensity (a.u.); for “CAATAAACCGGTGGTTGGACCGGTCCAACCAATAAACCAGCGGAGTCACCTAGTGCAG” it is 43900 fluorescence intensity (a.u.). The figure for “CGAGGTGAGGCGGAGGGGAGGCAGAGGGGTAGAGGAGGGTCGGAGTCACCTAGTGCAG” is 5260 fluorescence intensity (a.u.).

Turning to “TCGCCAACTCGCGCCCAATCCCGGCTTGACACGTCACCCCCGGAGTCACCTAGTGCAG”, the binding signal is 42000 fluorescence intensity (a.u.).

For “CCTACACATATATATATATATATGCATGGCAACTTGGCAACGGAGTCACCTAGTGCAG”, the binding signal is 3340 fluorescence intensity (a.u.). The figure for “ACAAATACTGATACATATACCTATACGTATGCGTCACCGTCGGAGTCACCTAGTGCAG” is 8380 fluorescence intensity (a.u.); for “AGTGGCAGGGGTGTGGGGATTGCCGGCTTGCCGCGGAGGACGGAGTCACCTAGTGCAG” it is 3530 fluorescence intensity (a.u.); for “TGCGCGTCCTGCTCGCCGCTGCCCTCGCTGAGGAGCTCTCCGGAGTCACCTAGTGCAG” it is 63600 fluorescence intensity (a.u.). The figure for “CGCACACATGAGCTCATGATGTGAACGTGATGATGGTGCGCGGAGTCACCTAGTGCAG” is 48500 fluorescence intensity (a.u.). In the case of “ACCCATAGAGATCGACACTATAGGTACCGGAATAACTAAACGGAGTCACCTAGTGCAG” it was 63800 fluorescence intensity (a.u.); in that of “CAGGGGCATTTCCGTAAACTCCCACGTGGCACAGATACGGCGGAGTCACCTAGTGCAG”, 13200 fluorescence intensity (a.u.); in that of “CGTAGAGGAATAACAATGGAACGTCATCCCTCTCTGTTCGCGGAGTCACCTAGTGCAG”, 4120 fluorescence intensity (a.u.). Regarding “ATTGAAAATTCTCTACTCTTTACACGTGTCCATCATCCCACGGAGTCACCTAGTGCAG”, the binding signal is 19100 fluorescence intensity (a.u.). The figure for “AACTGGAACCCTTAGCCACTGTGAGGTGTACATCTGACAACGGAGTCACCTAGTGCAG” is 4990 fluorescence intensity (a.u.); for “CCATCACCTCGTCGTCCCCGTCACCGCGCCTCTCCCGCTGCGGAGTCACCTAGTGCAG” it is 3780 fluorescence intensity (a.u.). The figure for “AGAGGGACGTCGACGCGTGGTGCCGTGGTGGTGTCGCTCGCGGAGTCACCTAGTGCAG” is 3400 fluorescence intensity (a.u.); for “ATCTTAAGCTCCTCATTTCATCTATGATTGGCTTGCTTTACGGAGTCACCTAGTGCAG” it is 3180 fluorescence intensity (a.u.).

Turning to “GTATCCATTCCTGCAAATCCAAGTTGGCAATTCCGAGGGCCGGAGTCACCTAGTGCAG”, the binding signal is 3340 fluorescence intensity (a.u.). In the case of “CGAGAGCGAACGGCCGTCTGCCACGTCACTTTCGCCACCCCGGAGTCACCTAGTGCAG” it was 41900 fluorescence intensity (a.u.); in that of “ATTTGTCTTATGTATATGCTGTATAGGATCTATGGACGCCCGGAGTCACCTAGTGCAG”, 3520 fluorescence intensity (a.u.). The figure for “CATAGATGGGCTCATCAGTAATGCTCCATATCAACACGACCGGAGTCACCTAGTGCAG” is 35200 fluorescence intensity (a.u.); for “CGCTGTGTATATATGTGCAGGTCCATCCATGAGAGGTTGACGGAGTCACCTAGTGCAG” it is 34900 fluorescence intensity (a.u.); for “GCCTAGCCAGGATCGCCGCCGGCGGCGCCGCCGAGTCACACGGAGTCACCTAGTGCAG” it is 33100 fluorescence intensity (a.u.).

With “CCCATAACTGAATTGTTAATTTTGTCACGCGAGCAACGCACGGAGTCACCTAGTGCAG”, the binding signal is 19300 fluorescence intensity (a.u.). The figure for “CCATATCATATTACTCCTACATGTGTACTACATTTATATTCGGAGTCACCTAGTGCAG” is 3720 fluorescence intensity (a.u.); for “GATCTGACCTCCTCAGCCTCCTTCCCCAACTGTTCCACGCCGGAGTCACCTAGTGCAG” it is 44800 fluorescence intensity (a.u.). Take “TCTAGACAATCAAGCCGCTAGAAGTTTCATAGAGTGGTAGCGGAGTCACCTAGTGCAG”: the binding signal was 7160 fluorescence intensity (a.u.).

As to “CCCATCTACCCACCCTCCGACACGTGGGCCCCACCCCGACCGGAGTCACCTAGTGCAG”, the binding signal is 11000 fluorescence intensity (a.u.).

In the case of “CACGGCCTCACCTCCCAGCCCGCGAGCACCGGCGGACGGACGGAGTCACCTAGTGCAG”, the binding signal is 42400 fluorescence intensity (a.u.). The figure for “GGTAATAGTGTCAACATATTGCATTAAGATGATTGCAGTGCGGAGTCACCTAGTGCAG” is 24300 fluorescence intensity (a.u.). In the case of “CAACCAATCAATCACATACGTGGACAACTGCAGAAAATGCCGGAGTCACCTAGTGCAG” it was 5610 fluorescence intensity (a.u.); in that of “TCCAATCCTGCGTGGAGTAATTTATTTCAAGCGCAACAGGCGGAGTCACCTAGTGCAG”, 3630 fluorescence intensity (a.u.); in that of “GGAAGGCGACGCGTTACTGTGCACGATGCGGACCTCGAAACGGAGTCACCTAGTGCAG”, 60400 fluorescence intensity (a.u.).
